HCV inh = blocks hepatitis C virus | Huh7.5.1 HCVcc-Cre infection, luciferase reporter, 44 h | Potency, µM (series often up to 41.8 µM), without a hit: at the highest dose activity change, negative = inhibition, usual class: inhibitors | 3.4% of 340,000 active | AID 651820; active means well fitted inhibition curve with a large enough effect; inconclusive means small, poorly fitted or top-dose-only effect, or another doubt; inactive means no such curve, though single readings can be large or run the other way; further: potency means the concentration at half of the fitted maximal effect
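Reporter virus HCVcc-Cre (~0.5 moi) infects cells exposed to compound; seeding density 1,000 cells/well with 4 h settling beforehand. Luminescence, 15 sec read, taken 44 h post-infection following a 15 min RT substrate incubation.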
MARV entry inh = Marburg virus entry inhibition. Marburg virus pseudotyped entry inhibition, cell reporter. Potency, µM (titrated, usually from 37.8 µM), for the others: at the top dose activity change, negative = inhibition, actives largely listed as inhibitors. 1.8% of 300,000 active. AID 540276; calls by dose curve; tested in HEK293 cells; further: potency means the concentration at half of the fitted maximal effect
HCMV antiviral = inhibitors of human cytomegalovirus. HFF cells, HCMV-luciferase reporter, 72 h; stronger effect = lower value. activity change, negative = inhibition, % at 57.5 µM. 4.5% of 410,000 active; in the data active means activity change below about -60%; inconclusive means no clear call, values can overlap the other calls; inactive means above about -39%
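Two compound doses tested in HFFs infected with HCMV-luciferase, MOI 1 PFU/cell, 72 h at 37C. Lysate luminescence read with OneGlo; data normalized against buffer-only and 10uM Salinomycin inhibitor controls.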
Vaccinia Venus = inhibitors of vaccinia virus (Venus reporter) | 0.46% of 330,000 active | Vaccinia virus Venus reporter expression, fluorescence | AID 720580 | Potency, µM (titrated, usually from 36.5 µM), for the others: at the highest dose activity change, negative = inhibition, usual class: inhibitors; calls by dose curve; tested in A549 cells; further: potency means the concentration at half of the fitted maximal effect; nearly all actives have a fitted effect of over 30% in size
Vaccinia mCherry = vaccinia inhibition (mCherry reporter) | Vaccinia virus mCherry reporter infection, fluorescence | Potency, µM (top dose mostly 36.5 µM), for inactives: at the highest dose activity change, negative = inhibition, actives largely listed as inhibitors | 0.63% of 310,000 active | AID 720579; calls by dose curve; tested in A549 cells; further: potency means the concentration at half of the fitted maximal effect; nearly all actives have a fitted effect of over 35% in size
LASV entry inh = inhibitors of Lassa virus binding or cell entry | Lassa virus pseudotype entry inhibition, cell reporter | Potency, µM (series often up to 37.9 µM), for the others: at the top dose activity change, negative = inhibition, most hits filed as inhibitors | 1.2% of 300,000 active | AID 540256; calls by dose curve; tested in HEK293 cells; further: potency means the concentration at half of the fitted maximal effect; nearly all actives have a fitted effect of over 50% in size
* hit, by the source's call; i = inactive; ? = inconclusive; . = not tested or not shown; + = active, no number; ! = not confirmed by another sample; [ ] = remark or other dose. Most compounds without a hit are left out; they make up all but 7.8% or so of the library. On the % scale 0 is the no-effect control and ±100 the full control effect.

SMILES | HCV inh | MARV entry inh | HCMV antiviral | Vaccinia Venus | Vaccinia mCherry | LASV entry inh
CCc1cc2c(=O)c(-c3ccc4c(c3)OCCO4)coc2cc1OS(C)(=O)=O | 11µM* | 5.6µM* | ? | ? | ? | ?
COc1ccccc1CNC(=O)Nc1ccc2c(c1)N(C)C(=O)c1ccccc1S2 | . | 5%[46.1 µM] | ? | ? | ? | -2%[46.1 µM]
O=c1oc2c3c(ccc2c2ccccc12)OCN(Cc1ccccc1Cl)C3 | . | ? | -18 | -10% | -8% | 4%[46.1 µM]
CCN1CCN(Cc2ccc(NC(=O)c3ccc(C)c(NC(=O)c4c[nH]c5cc(C(F)(F)F)ccc5c4=O)c3)cc2C(F)(F)F)CC1 | ? | . | -98* | 14µM* | ? | .
CC(C)N=C(NS(=O)(=O)c1ccccc1)C(Cl)(Cl)Cl | ? | ? | -98* | 11µM* | 14µM* | ?
Fc1ccc(-n2nnc(-c3cccnc3)n2)cc1 | 1% | . | 49 | -7% | i | .
COc1ccccc1NC(=O)Nc1nc(CC(=O)Nc2ccc(F)cc2)cs1 | ? | -22% | -25 | -23% | ? | 10%
CCCCCCC(=O)Nc1ccc2nc3c(=O)n(C)c(=O)n(C)c3nc2c1C | . | -4%[46.1 µM] | 6 | 3% | 0% | 11%[46.1 µM]
CCOC(=O)N1CCC(NC(=O)c2cnn(-c3ccc(F)cc3F)c2C2CCN(C(=O)OC(C)(C)C)CC2)CC1 | . | . | + | -16% | -7% | ?
CCOC(=O)c1ccc(N2C(=O)c3n[nH]c(-c4cccs4)c3C2c2cccc(OC)c2)cc1 (stereo not drawn) | . | 10µM* | -107* | -14% | -10% | ?
O=C(NCc1cccc(Cl)c1)c1ccc(NC(=O)N2CC3CCCN3c3ccccc32)cc1 (stereo not drawn) | . | . | 4 | -10% | -18% | -9%[46.1 µM]
CCCn1c(=O)[nH]c(=O)c2c1nc(-c1ccc(OC)c(Br)c1)n2CCOC | 8% | 2%[46.1 µM] | -8 | 1% | -7% | 7.9µM*
Cc1ccc(OCc2nnc(SCc3cc(=O)[nH]c4ccccc34)n2-c2ccccc2)cc1 | -26% | ? | -18 | 10µM* | ? | ?
CCOc1ccc(NC(=O)NC(C)c2c(-n3cccc3)sc(C)c2C)cc1 (stereo not drawn) | . | ? | ? | -13% | -12% | .
CCn1nc(C)c(CNC(=O)c2cc(COc3ccc(F)cc3Cl)on2)c1C | ? | . | -85* | . | . | .
O=C1/C(=C\c2cc(Cl)c(O)c(Cl)c2)SC(=S)N1Cc1ccccc1 | ? | 6.3µM* | -99* | i | -5% | 4µM*
CCc1c(C)nc2nncn2c1Nc1cccc(C)c1 | . | 1%[46.1 µM] | -40 | -10% | -9% | -7%[46.1 µM]
Cc1cc(C)nc(SCc2ccc(C(=O)N/N=C/c3cccc(O)c3O)cc2)n1 | 13µM* | 7.3µM* | -99* | ? | 8.9µM* | ?
Cc1ccc(S(=O)(=O)Nc2c(C)n(C)n(-c3ccccc3)c2=O)cc1 | 27% | 1%[46.1 µM] | -98*! | -6% | 4% | ?
CC(C)Oc1ccc(CNC(=O)C2CCN(c3nc4ccccc4nc3C(F)(F)F)CC2)cc1 | . | . | 23 | -24% | -26% | ?
COc1cccc(/C=N/NC(=O)Cn2nc(C)c([N+](=O)[O-])c2C)c1O | ? | ? | 18 | ? | 11µM* | ?
N#Cc1c(Nc2ccc(Cl)cc2)s[nH]c1=O | 3% | 1%[46.1 µM] | -66* | -14% | -2% | 1%
C=CC[C@H](CC(=O)N(CCO)Cc1ccccc1)C(=O)NC[C@H](OC(=O)[C@@H](CC=C)Cc1ccc(F)cc1)c1ccccc1 | ? | . | 19 | 11µM* | ? | .
O=C(CSCc1ccccc1Cl)N1CCN(c2ccc(F)cc2)CC1 | . | . | ? | -5% | -12% | 10%[46.1 µM]
COc1ccc([C@]23Cc4c(ccc5ccccc45)[C@H](O2)c2c(cc(-c4ccccc4)oc2=O)O3)cc1 | . | 40%[14.2 µM] | . | . | . | .
SMILES | HCV inh | MARV entry inh | HCMV antiviral | Vaccinia Venus | Vaccinia mCherry | LASV entry inh
Cc1c(C(=O)Nc2ccc3c(c2)OCCO3)sc2nc(-c3ccccc3)cn12 | 2.5µM* | ? | -84* | -28% | ? | ?
Cc1ccc(NC(=O)Cn2nc(N3CCN(c4ccccc4)CC3)ccc2=O)cc1F | . | . | 3 | -10% | -20% | -23%[46.1 µM]
COc1ccc(-c2sc3cc(OC)c(OC)cc3c2C#CCO)cc1 | 1µM* | . | 3 | ? | -20% | .
COCCNCc1ccc(C(C)C)cc1 | 7% | . | -26 | -10% | i | .
c1ccc(Cn2c(CN3CCCC3)nc3ccccc32)cc1 | 14% | -27% | 9 | -14% | -8% | 20%
CC(C)c1cc(C(C)C)c(S(=O)(=O)N2CCNCC2)c(C(C)C)c1 | 6% | 10µM* | -18 | -5% | ? | ?
COc1cccc(C2C3=C(N=c4s/c(=C\c5cccc(O)c5)c(=O)n42)c2ccccc2CC3)c1OC (stereo not drawn) | ? | -23% | -96* | ? | -26% | ?
COc1ccc(CCNc2nc(SCc3ccc(F)cc3)nc3ccccc23)cc1OC | . | . | 3 | -24% | -22% | -9%[46.1 µM]
Cc1c(NC(=O)C(C)N2C(=O)c3ccccc3C2=O)c(=O)n(-c2ccccc2)n1C (stereo not drawn) | 4% | 4% | 41 | -15% | -5% | 3%
COc1ccc(-c2csc3ncnc(N4CCN(c5ccccc5[N+](=O)[O-])CC4)c23)cc1 | 16µM* | ? | . | -18% | -4% | ?
Brc1ccc2[nH]c3c(c2c1)CCC3 | ? | ? | -70* | 8% | -10% | 8.9µM*
COc1ccc(-c2csc(-c3ccc(O)cc3)n2)cc1 | ? | . | -24 | ? | 3.5µM* | .
COCC(C)NC(=O)c1cc(S(=O)(=O)N2CCCCC2)ccc1N1CCOCC1 (stereo not drawn) | 20% | -3% | 19 | -12% | -10% | 0%
CCc1c(C)nc2cc(-c3ccc(OC)c(OC)c3)nn2c1NCC1CC1 | 11µM* | ? | -8 | ? | ? | ?
CC(=O)c1cccc(NS(=O)(=O)c2ccc(N/C=C\C(=O)c3ccc(C)cc3)cc2)c1 | ? | ? | -2 | ? | -9% | -3%
O=C(/C=C/c1ccccc1)c1ccc(NC2=NCCCS2)cc1 | -3% | ? | 10 | -24% | -8% | -2%
O=c1[nH]c(O)c(N=Nc2ccc(S(=O)(=O)N3CCOCC3)cc2)c(=O)[nH]1 | 3% | 8%[46.1 µM] | ? | -3% | i | -3%[46.1 µM]
CN(C)c1ccc(NC(=S)c2ccccn2)cc1 | 11% | 0.82µM* | -91* | -18% | -24% | 0.89µM*
COc1ccc(CNC(=O)c2ccc(-c3nc(CSc4ccccc4)c(C)o3)cc2)cc1 | . | . | -13 | -14% | -12% | 6%[46.1 µM]
Cc1ccc(Cl)cc1N1CCN(C(=O)c2cnc(N3CCOCC3)c3ccccc23)CC1 | . | . | -36 | ? | ? | ?
CCSc1nc(-c2ccc(OC)cc2)cc(-c2ccccc2)c1C#N | ? | -1% | 18 | . | . | -6%

Bioassay records as filed in PubChem.
